Screening data as filed in PubChem.
SMARCA2 act = SMARCA2 function activation, primary screen. hit rate 1% among 370,000. MG213 cells, MMTV-luciferase reporter, dexamethasone, overnight. activation, % at 9.1 µM; in the data active = activation above about 7.8%
FXN GAA850 act = frataxin GAA850 promoter activation | hit rate 0.56% among 360,000 | activation, % at 6 µM | HEK293 lucGAA850 FXN promoter luciferase reporter, 24 h; percent of 10 µM SAHA response;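 active = activation above the average of all compounds screened plus 3 SD, cutoff fixed separately per campaign, cut at about 7.5% in these data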
HIF activator = HIF pathway transcriptional activation; U2OS HRE-luciferase reporter, luminescence; normalized: DMSO 0%, desferrioxamine 100%; activation, % at 7.5 µM (by protocol); hit rate 0.32% among 300,000; AID 1910;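 active = mean activation of at least 10% of the iron chelator positive control signal, with at least half of replicates also reaching 10%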
GalR3 antag = blocks the human galanin receptor 3; O60755; HEK293 GalR3-CNG cAMP membrane potential fluorescence; galR3 body fused to GalR1 C-terminus; inhibition, % at 3 µM; hit rate 0.44% among 360,000; AID 651719;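 active = inhibition above the screen-wide average plus 3 SD, cut at about 13% in these data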;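 also: forskolin and galanin both at EC90 stimulate the cells; cAMP rise reported by CNG channel membrane potential dye signal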
Target sequence (O60755 1-299 limits assumed): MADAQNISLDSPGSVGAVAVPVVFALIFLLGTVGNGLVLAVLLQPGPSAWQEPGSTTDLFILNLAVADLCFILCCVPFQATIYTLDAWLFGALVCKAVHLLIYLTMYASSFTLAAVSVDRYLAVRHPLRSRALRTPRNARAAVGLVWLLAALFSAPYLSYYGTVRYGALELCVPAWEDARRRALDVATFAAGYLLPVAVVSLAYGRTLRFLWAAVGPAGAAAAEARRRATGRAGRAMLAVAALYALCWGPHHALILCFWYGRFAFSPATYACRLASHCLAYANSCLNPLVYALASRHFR
Hsp70 activator = Hsp70 transcriptional activation, primary screen; HeLa Hsp70 promoter luciferase reporter, luminescence; scaled: vehicle 0, proteasome-inhibitor control 100%; activation, % at 10 µM; hit rate 0.04% among 200,000;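 active = activation above the mean across all tested compounds plus 3 SD, cutoff set per campaign, cut at about 5.5% in these data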
Large screens that a line does not name were inactive. Rows were chosen to be rich in hits. Some 2.2% of all compounds tested hit in one or more screens of this group.

C=CCOc1ccc(/C=C2\SC(N)=NC2=O)cc1OC	HIF activator 12 (no result: Hsp70 activator)
CCOc1ccc(N(CC(=O)Nc2c(C)n(C)n(-c3ccccc3)c2=O)S(=O)(=O)c2cccs2)cc1	none (no result: FXN GAA850 act, HIF activator, GalR3 antag, Hsp70 activator)
Cc1ccc(C2=NOC(=O)/C2=C\c2ccccc2)cc1	HIF activator 31 (no result: Hsp70 activator)
Cc1cc(Nc2cc(Cl)cc(Cl)c2)cc(=O)n1-c1cc(Cl)cc(Cl)c1	none (no result: FXN GAA850 act, HIF activator, Hsp70 activator)
COC(=O)[C@]12C[C@H](CC(=O)NCc3cccc4ccccc34)C(=O)N(Cc3ccco3)C1=C[C@H](COCc1ccccc1)O[C@@H]2C	none (no result: FXN GAA850 act, HIF activator, GalR3 antag, Hsp70 activator)
CC(C)SCCCCOc1ccc2ccccc2c1	none
COc1ccc(OCc2nnc3n2N=C(c2ccc(OC)cc2)CS3)cc1	none
CC1(C(=O)NS(=O)(=O)Cc2ccccc2C(F)(F)F)CCN1C(=O)Cc1ccccc1 (stereo not given)	none (no result: HIF activator, Hsp70 activator)
O=C(C1=NN[C@@H]2C(=O)N(c3cccc(C(F)(F)F)c3)C(=O)[C@H]12)C(c1ccccc1)c1ccccc1	HIF activator 57
Cc1cc(S(=O)(=O)ON2C(=O)c3ccccc3C2=O)ccc1F	HIF activator 37 (no result: Hsp70 activator)
CCCC(=O)NC(c1cccs1)c1cc(Cl)c2cccnc2c1O (stereo not given)	HIF activator 29
CC1CC(=O)N(CC(=O)NC2CCCCC2)c2ccccc2S1 (stereo not given)	none (no result: Hsp70 activator)
O=c1c2ccccc2nc(COc2ccccc2)n1/N=C/c1cc([N+](=O)[O-])ccc1O	HIF activator 11
CC(C)C(=O)NC(c1ccco1)c1ccc2cccnc2c1O (stereo not given)	HIF activator 22
CC1CCN(Cc2c(C(=O)N/N=C/c3cc(Br)ccc3O)nnn2-c2nonc2N)CC1	HIF activator 53 (no result: Hsp70 activator)
COC(=O)C1=C(C)N(Cc2ccc(OC)cc2)C(=O)C1	HIF activator 223
Cc1ccc(-n2c(SCc3cccc(F)c3)nc3ccccc3c2=O)cc1	none (no result: FXN GAA850 act, HIF activator, GalR3 antag, Hsp70 activator)
COc1cnc(-c2ccccn2)nc1N(C)C	HIF activator 78
COc1ccc(/C(N)=N/OC(=O)C2CCCCC2)cc1OC	FXN GAA850 act 9.0 (no result: Hsp70 activator)
COC(=O)[C@]12C[C@H](CC(=O)NCc3ccc(OC)c(OC)c3)C(=O)N(CCC3=CCCCC3)C1=C[C@H](C(C)C)O[C@@H]2C1CC1	none (no result: FXN GAA850 act, HIF activator, GalR3 antag, Hsp70 activator)
COC(=O)c1ccc2c(=O)n(CCCCCC(=O)NC3CCCCC3)c(=O)[nH]c2c1	none (no result: FXN GAA850 act, HIF activator, Hsp70 activator)
Cc1nc2ccc(NS(=O)(=O)c3ccc4c(c3)OCCO4)cc2s1	GalR3 antag 102
S=c1nc(Cc2ccc(Cl)cc2)[nH]c2ccccc12	GalR3 antag 13
COc1ccc(CCOC(=O)c2ccc(NC(=O)CC#N)cc2)cc1	none (no result: Hsp70 activator)
CC(C(=O)Nc1ccccc1-c1ccccc1)N1CCN(C(=O)c2ccccc2)CC1 (stereo not given)	HIF activator 34 (no result: Hsp70 activator)
Cc1ccccc1N1CCN(C2=Nc3ccccc3Sc3ccccc32)CC1	none (no result: FXN GAA850 act, HIF activator, GalR3 antag, Hsp70 activator)
CN1CCN(C(=S)c2ccc(-c3cccc([N+](=O)[O-])c3)o2)CC1	SMARCA2 act 7.9 (no result: Hsp70 activator)
CN(CCOC(=O)c1cc2ccccc2o1)C1CN(Cc2cn(Cc3ccc([N+](=O)[O-])cc3)nn2)S(=O)(=O)C1 (stereo not given)	none (no result: FXN GAA850 act, HIF activator, GalR3 antag, Hsp70 activator)
CC(Sc1nc(NCc2ccccc2)nc(N(C)C)n1)C(=O)Nc1ccccc1 (stereo not given)	none
CCCNc1nc(N)nc(-c2cc(Cl)ccc2OC)n1	none
COC(=O)N1C[C@H](OC(=O)c2ccc(-c3ccccc3)cc2)[C@H]2C[C@@H]1c1ccccc1O2	none (no result: FXN GAA850 act, HIF activator, Hsp70 activator)
CCN(CCCNC(=O)CCc1nc(-c2ccc(OC)cc2)no1)c1cccc(C)c1	HIF activator 143
CCOC(=O)C1CSCCS(=O)(=O)N1Cc1cccc(F)c1 (stereo not given)	none (no result: FXN GAA850 act, HIF activator, Hsp70 activator)
COc1ccc(-c2cc(C(=O)NN=Cc3ccc(C)s3)[nH]n2)cc1	none (no result: FXN GAA850 act, HIF activator, GalR3 antag, Hsp70 activator)
c1ccc(Nc2ncnc3c2oc2ccccc23)cc1	none
COc1cc2sc3ccc(C#CC4(O)CCCCC4)cc3c(=O)c2cc1OC	SMARCA2 act 7.8 (no result: Hsp70 activator)
Cc1sc2cc3c(c(C(=O)c4ccccc4)[n+]2c1C)-c1cccc2cccc-3c12	HIF activator 11 (no result: FXN GAA850 act)
COc1cc(-c2cnc3c(NC=O)cc(-c4ccc(S(C)(=O)=O)cc4)cn23)cc(OC)c1OC	none (no result: HIF activator, Hsp70 activator)
CCn1ncc(C2=NOC(C(=O)Nc3ccc4c(c3)OCO4)C2)c1C (stereo not given)	HIF activator 110
O=C(CC1CCCC1)N1CC[C@H]2[C@H](CCCN2Cc2ccc(F)cc2)C1	none (no result: FXN GAA850 act, HIF activator, GalR3 antag, Hsp70 activator)
CC(=O)Nc1cccc(C(C)C2=CCCCC2)c1 (stereo not given)	SMARCA2 act 7.8 (no result: FXN GAA850 act, HIF activator, GalR3 antag, Hsp70 activator)
Cc1ccc(S(=O)(=O)c2nc(S(C)(=O)=O)sc2N2CCC(C)CC2)cc1	SMARCA2 act 7.8 (no result: Hsp70 activator)
Cc1ccc(S(=O)(=O)N2CCCC2C(c2ccccc2O)c2cn(C)c3ccccc23)cc1 (stereo not given)	none (no result: FXN GAA850 act, HIF activator, GalR3 antag, Hsp70 activator)
COCCCNc1ccn2nc(-c3ccc(OCCN4CCOCC4)cc3)cc2n1	SMARCA2 act 7.9 (no result: HIF activator, Hsp70 activator)
COc1ccccc1C/C(N)=N/O	HIF activator 204
CC(C)=NOC(=O)c1c(C)noc1-c1snnc1C	HIF activator 60 (no result: Hsp70 activator)
Cc1ncc(CO)c(/C=N/NC(=O)c2cc3c(s2)CCCC3)c1O	HIF activator 22
CCCc1nc2ccccc2c(=O)n1/N=C/c1ccccc1O	HIF activator 13
[C-]#[N+][C@]12C(=O)[C@H](C=C(Cl)[C@@]1(C)C=C)C(C)(C)[C@H]1C(=O)N(C)c3cccc2c31	none (no result: FXN GAA850 act, HIF activator, GalR3 antag, Hsp70 activator)
CC(=O)c1cc(-c2ccc3nonc3c2)c(=O)n2c1CCC2	none (no result: FXN GAA850 act, HIF activator, GalR3 antag, Hsp70 activator)
COc1cccc(CC(=O)Nc2ncc(C)s2)c1	none (no result: Hsp70 activator)
CN(CCCOC(=O)c1occ2ccccc12)C1CN(Cc2cn(Cc3ccccc3Cl)nn2)S(=O)(=O)C1 (stereo not given)	none (no result: FXN GAA850 act, HIF activator, GalR3 antag, Hsp70 activator)
COc1ccc(NC(=S)c2ccc(N(C)C)cc2)cc1	HIF activator 36
COc1ccc(OC)c(-n2c(-c3cc(-c4ccc(F)cc4)n[nH]3)n[nH]c2=S)c1	GalR3 antag 15
Cc1nnc(-c2ccccc2)nc1N(C)C	HIF activator 701
CCCC[C@H]1C2CC(OC(=O)Nc3ccc(F)cc3)C(C2)[C@H]2CCCCN21 (stereo not given in full)	none (no result: FXN GAA850 act, HIF activator, GalR3 antag, Hsp70 activator)
Nc1ccc2ccc(O)cc2c1	none (no result: HIF activator, Hsp70 activator)
CC(C)CN=c1cc(-c2ccccc2)oc2ccc(Cl)cc12	none
Cc1ccc(N(C)S(=O)(=O)c2ccc(-c3cc(C)no3)s2)cc1	HIF activator 9.7 (no result: Hsp70 activator)
Cc1nc(N)sc1N=Nc1ccc(F)cc1	FXN GAA850 act 9.7
COC(=O)[C@]12C[C@H](CC(=O)NCC34CC5CC(CC(C5)C3)C4)C(=O)N(Cc3ccc4c(c3)OCO4)C1=C[C@H](C(C)(C)C)O[C@@H]2C	none (no result: FXN GAA850 act, HIF activator, Hsp70 activator)
CCCCC(=O)NC(c1ccccc1OC)c1ccc2cccnc2c1O (stereo not given)	HIF activator 63 (no result: Hsp70 activator)
Cn1c(=O)cc(C(=O)N/N=C/c2ccc(F)cc2)[nH]c1=O	HIF activator 12 (no result: Hsp70 activator)
COc1ccc(OC)c(CNC(=O)C2CCCN(S(=O)(=O)N3CCC(C)CC3)C2)c1 (stereo not given)	HIF activator 25 (no result: Hsp70 activator)
COc1ccc(NC(=O)C2=Cc3cccc(OC)c3OC2)cc1	SMARCA2 act 7.8 (no result: HIF activator)
CC(C)N1CCCCC(NC(=O)c2ccc(F)cc2)C1=O (stereo not given)	none (no result: FXN GAA850 act, HIF activator, GalR3 antag, Hsp70 activator)
CC1CCN(S(=O)(=O)c2ccc3c4c2CC(=O)N4CC(C)S3)CC1 (stereo not given)	HIF activator 187 (no result: Hsp70 activator)
